This is an account of results in the supplement of paper PMC6555819.

Test in all cases: PBM binding z-score (relative to random genomic background probes); higher = stronger binding; sequences stand for … in GC…GCGATTGACAGCGTAGAATGAAGG
For assay [1], the system named is FXR:RXRa (NR concentration 270 nM, RXRa partner concentration 90 nM). In a few lines: (§1)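 Scanned fluorescence from custom Agilent 4×180K protein-binding microarrays was regression-normalized. Binding z-scores use random background probes as reference. Ligand-free nuclear receptor dimers were incubated on the arrays for 1 h and detected with antibodies against each partner (one per run).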

In assay [2] the test system is LXRa:RXRa (NR concentration 270 nM, RXRa partner concentration 90 nM). In a few lines: as §1
Assay [3] concerns LXRa homodimer (NR concentration 270 nM). In a few lines: as §1
Assay [4] has as its system LXRb:RXRa (NR concentration 270 nM, RXRa partner concentration 90 nM). In outline: as §1
Assay [5] deals with LXRb homodimer (NR concentration 270 nM). In a few lines:
as §1

Assay [6] deals with PPARa:RXRa (NR concentration 270 nM, RXRa partner concentration 90 nM). In outline:
as §1

Assay [7] relates to PPARg:RXRa (NR concentration 180 nM, RXRa partner concentration 90 nM). In outline: as §1
For assay [8], the system named is PPARg:RXRa 270nM:90nM, anti-RXR (NR concentration 270 nM, RXRa partner concentration 90 nM). In outline: as §1
Assay [9] concerns PPARg:RXRa 30nM:10nM, anti-RXR (NR concentration 30 nM, RXRa partner concentration 10 nM). In outline: as §1
Assay [10] has as its system PPARg:RXRa 90nM:30nM, anti-RXR (NR concentration 90 nM, RXRa partner concentration 30 nM). In a few lines:
as §1

Consider ATCTGTAGGTAAAAGTTCAGTGAATCCCGAGGAT, for which the PBM binding z-score came out at 0.442 in [1]; 1.21 in assay [2]; 0.955 in [3]; 0.989 in assay [4]; 0.43 in assay [5]; 4 in assay [6]. In addition, the PBM binding z-score in assay [7] worked out at 8.09; in assay [8], 7.62; in assay [9], 7.35; in assay [10], 8.71.

For the sequence TCTATTAGTTGTAGGGCAACCGACGAGTCCGTTT, the PBM binding z-score is 0.532 in [1]; 0.422 in [2]; 0.481 in [3]; 0.268 in [4]; 0.355 in assay [5]; 1.1 in [6]. Besides, the PBM binding z-score in [7] is 0.164; in [8], 1.78; in [9], 3.28; in assay [10], 2.49.

On to ATCTCTATGTAAGACTCAGTTCAGTGAAGAACGC, for which the PBM binding z-score was -0.0618 in assay [1]; 0.138 in [2]; 0.304 in [3]; -0.0643 in assay [4]; 0.391 in assay [5]; -0.231 in assay [6]. For the same sequence, the PBM binding z-score in assay [7] was 0.076; in assay [8], -0.0831; in [9], -0.162; in [10], -0.281.

With CCGACTGGGGCAGGAAGGTTACCATACCATCCGG, the PBM binding z-score was -0.0935 in assay [1]; -0.228 in assay [2]; -0.392 in assay [3]; -0.202 in assay [4]; -0.995 in [5]; 0.76 in [6]. The PBM binding z-score in assay [7] is 0.782; in assay [8] it was 0.189; in assay [9], -0.465; in [10], -0.0165.

AGAACGAGGGCTCGCTGAGTTGATAGCAGAGTAG: the PBM binding z-score was -0.628 in assay [1]; -0.88 in [2]; -0.835 in assay [3]; -0.918 in [4]; -1.31 in assay [5]; -0.747 in [6]. Moreover, the PBM binding z-score is 0.239 in [7], -0.824 in assay [8], -0.528 in assay [9] and -0.552 in assay [10].

As for GATACAGGCTCAAGGCCAGAGTACGCGTATTGAT, the PBM binding z-score was -0.696 in assay [1]; -0.88 in assay [2]; -0.571 in [3]; -1.04 in [4]; -0.938 in assay [5]; -0.602 in assay [6]. Also, the PBM binding z-score in assay [7] is 0.777; in assay [8], 0.34; in assay [9], -0.217; in assay [10], -0.0733.

For TTACCAAGGTGAGCTGAGGTCGTTTATCCAACTC, the PBM binding z-score in [1] is 2.17; in assay [2], 1.37; in assay [3] it was -0.142; in assay [4], 0.978; in assay [5], -0.227; in [6], 1.61. For the same sequence, the PBM binding z-score is -0.0022 in assay [7], 0.829 in assay [8], -0.0958 in assay [9] and 0.644 in assay [10].

Take ATATGTTGGTTAAGGGTCATTCAGGTTGGTTCGC: the PBM binding z-score in assay [1] stood at 4.33; in assay [2], 4.39; in [3], 2.88; in assay [4] it was 4.31; in [5] it was 1.83; in assay [6], 4.83. Further, the PBM binding z-score in [7] came out at 6.96; in [8], 7.58; in assay [9] it was 6.29; in assay [10], 7.73.

For TCTCGGAGGACACGAAAGGTTAGAGCTCGACATC, the PBM binding z-score in assay [1] is 1.18; in [2] it was 0.89; in assay [3], -0.0791; in assay [4], 0.782; in assay [5] it was -0.852; in assay [6] it was 1.46. In addition, the PBM binding z-score in assay [7] came out at 0.441; in [8], 1.69; in assay [9], 2.52; in assay [10] it was 2.03.

With ATATGTCGGTTACATCCGGGTCATTCAGGCTATG, the PBM binding z-score was 1.65 in assay [1]; 2.86 in assay [2]; 1.27 in assay [3]; 1.92 in [4]; 0.559 in assay [5]; 2.79 in [6]. Moreover, the PBM binding z-score in assay [7] came to 1.55; in [8], 1.48; in assay [9] it was 0.573; in [10], 1.09.

As to CGAACGAGGGCATGAGTTGATAGAAAATGCCGAT, the PBM binding z-score in assay [1] was 0.363; in assay [2], 0.324; in assay [3] it was -0.393; in [4] it was 0.256; in assay [5] it was -0.832; in assay [6], 1.58. Besides, the PBM binding z-score in assay [7] came out at 1.42; in assay [8] it was 1.33; in assay [9], 0.36; in assay [10], 0.956.

For ATCTAAAGGTCGAGGTGAGTATAGAGAAAGGGAA, the PBM binding z-score in [1] came to 4.67; in [2], 4.45; in assay [3] it was 0.751; in [4], 3.06; in assay [5], 1.17; in assay [6] it was 4.61. For the same sequence, the PBM binding z-score in assay [7] is 3.83; in assay [8], 4.02; in assay [9], 1.72; in assay [10] it was 3.16.
